# Source: PubChem BioAssay AID1259251 (The Scripps Research Institute Molecular Screening Center, 2017)
# Hit rate of the full screen: of about 30,000 compounds, about 580 (1.9%) were called active. What follows is part of a selection rich in actives, with near analogues and random picks from the rest. Values without a mark were called inactive. Rule as the data show it: active = inhibition above about 43%; inactive = the rest.
# Target: Serine/threonine-protein kinase ULK1 (Homo sapiens) (UniProt O75385)
# Sequence (O75385 whole entry, looked up): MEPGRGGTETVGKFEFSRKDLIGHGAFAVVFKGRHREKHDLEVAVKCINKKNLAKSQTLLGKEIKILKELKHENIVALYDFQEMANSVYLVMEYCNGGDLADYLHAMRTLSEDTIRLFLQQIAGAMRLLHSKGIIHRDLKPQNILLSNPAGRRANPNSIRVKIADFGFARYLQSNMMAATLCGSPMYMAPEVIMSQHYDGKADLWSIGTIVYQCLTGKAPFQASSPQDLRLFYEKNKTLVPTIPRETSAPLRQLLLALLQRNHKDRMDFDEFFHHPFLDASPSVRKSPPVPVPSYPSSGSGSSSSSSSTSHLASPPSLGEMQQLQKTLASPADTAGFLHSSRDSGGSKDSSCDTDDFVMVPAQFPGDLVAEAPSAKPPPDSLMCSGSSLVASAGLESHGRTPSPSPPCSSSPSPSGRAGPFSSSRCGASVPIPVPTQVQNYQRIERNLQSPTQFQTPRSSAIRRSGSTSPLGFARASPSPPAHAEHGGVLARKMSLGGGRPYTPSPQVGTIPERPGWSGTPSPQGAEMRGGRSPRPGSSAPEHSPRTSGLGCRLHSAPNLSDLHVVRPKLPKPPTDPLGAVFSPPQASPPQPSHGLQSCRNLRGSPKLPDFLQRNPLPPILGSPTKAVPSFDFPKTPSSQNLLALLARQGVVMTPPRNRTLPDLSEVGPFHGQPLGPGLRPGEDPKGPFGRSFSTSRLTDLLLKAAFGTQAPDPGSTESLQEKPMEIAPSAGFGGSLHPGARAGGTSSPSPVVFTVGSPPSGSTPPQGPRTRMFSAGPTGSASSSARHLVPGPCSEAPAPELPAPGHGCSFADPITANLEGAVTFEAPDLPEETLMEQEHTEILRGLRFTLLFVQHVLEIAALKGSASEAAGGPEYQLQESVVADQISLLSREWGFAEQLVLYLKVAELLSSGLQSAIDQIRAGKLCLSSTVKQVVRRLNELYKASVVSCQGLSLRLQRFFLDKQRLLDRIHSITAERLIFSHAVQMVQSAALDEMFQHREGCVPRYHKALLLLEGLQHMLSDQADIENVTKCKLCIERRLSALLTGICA
# Assay: ULK1 kinase inhibitors, primary screen, biochemical, AlphaScreen (AID 1259251);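 also: 0% = median of compound wells and 100% = no enzyme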
# Settings: AlphaScreen Atg13 phosphorylation by ULK1, luminescence; at 5.96 µM; hits give high values
row,Compound,inhibition
1,CN(C)c1cccc(Nc2cc(C(=O)NC3CC3)c3ccccc3n2)c1,4.11%
2,Oc1c(Cl)cc(Cl)c(Cl)c1Cc1c(O)c(Cl)cc(Cl)c1Cl,75.9% (active)
3,c1coc(-c2ccc3cnc(Nc4ccc(-n5cnc(N6CCOCC6)n5)cc4)nc3c2)n1,3.23%
4,c1ccc(-c2ncn[nH]2)c(Nc2ccnc(Nc3ccc(N4CCOCC4)cc3)c2)c1,24.2%
5,Cn1nccc1-c1cc(F)cc(-c2ccnc(Nc3ccc(-n4cnc(N5CCOCC5)n4)cc3)n2)c1,10.3%
6,COc1cc(Nc2cc(N3CCN(Cc4ccc5c(c4)OCO5)CC3)ncn2)cc(OC)c1OC,-5.38%
7,O=C(NC1CCN(Cc2ccccc2)CC1)c1cc(Cl)nc2ccccc12,2.89%
8,CNC(=O)c1ccccc1Nc1cc(NC(=O)Cc2ccc(F)c(F)c2)ncc1C(F)(F)F,32.8%
9,CC(C)(C)c1nc(-c2cccc(NS(=O)(=O)c3c(F)cccc3F)c2F)c(-c2ccnc(N)n2)s1,66.2% (active)
10,COc1ccc(C2=NC(C)(C)NC(c3ccccc3O)C2)cc1 (centres undefined),22.6%
11,CC(C)(C)c1ccc(S(=O)(=O)NCc2nc(-c3ccncc3)n[nH]2)cc1,2.8%
12,C1=C2[C@@H](c3ccccc3)N3CCC[C@@H]3[C@H]3CCC[C@@]23OCC1,-9.95%
13,CN1CCN(C(=O)c2ccc(-c3cc(NCc4cccc(C(F)(F)F)c4)ncn3)cc2)CC1,-4.67%
14,Fc1cnc(Nc2ccc(N3CCNCC3)cc2)cc1-n1cnc(Nc2ccccc2)n1,90.4% (active)
15,O=C1CCCN1CCCNc1nc(Nc2cnccn2)nc2nc[nH]c12,-13.6%
16,c1cncc(Nc2nccc(Nc3ccc(N4CCOCC4)cc3)n2)c1,10%
17,COc1cc(N2CCOCC2)ccc1Nc1cc(Nc2ccccc2C(N)=O)ccn1,7.87%
18,Nc1nc(NCc2cccnc2)nc2c1ncn2-c1ccsc1,2.79%
19,CC(=O)Nc1ccc(Nc2ncnc3nc(N4CCOCC4)[nH]c23)cc1,-7.72%
20,CCN(CC)C(=O)C1CCCN(c2nc3ccc(C(=O)Nc4ccc(NC(C)=O)cc4)cc3s2)C1 (centres undefined),-20.8%
21,Cc1cc(NCc2ccccc2)nc(N2CCN(Cc3ccc4c(c3)OCO4)CC2)n1,-4.09%

row,Compound,inhibition
1,CC(C)NC(=O)c1cccc(Nc2nccc(-c3ccc4nc(C5CC5)nc(N5CCCC5)c4c3)n2)c1,-33.9%
2,COCCn1nnnc1C(c1cc2ccc(C)cc2[nH]c1=O)N1CCc2ccccc21 (centres undefined),-5.34%
3,Fc1cc(-c2nc(Nc3ccc(CN4CCOCC4)cc3)ncc2F)cc(N2CCOCC2)c1,13.5%
4,COCCNc1cc(-c2ccc(F)cc2)nc(C)n1,0.77%
5,CCN(CC)CCOc1ccc(Nc2cc(Nc3ccccc3C(=O)NC)c(C(F)(F)F)cn2)c(OC)c1,91.6% (active)
6,O=C1Cc2cc(Nc3cc(Nc4ccccn4)c(C(F)(F)F)cn3)ccc2N1,38.2%
7,c1ccc(CN2CCC(Nc3nc(NCc4ccc5c(c4)OCO5)nc4c3ncn4C3CCCCC3)CC2)cc1,1.3%
8,COc1cccc(CNC(=O)Nc2ccc(-c3cn[nH]c3)cc2OC2CCC(O)C2)c1 (centres undefined),2.68%
9,O=C(NCCOc1ccccc1)c1ccc2nc(N3CCN(Cc4ccc5c(c4)OCO5)CC3)sc2c1,1.44%
10,CNC(=O)c1cc(F)ccc1Nc1cc(Nc2ccc(NC(C)=O)cn2)ncc1C(F)(F)F,89% (active)
11,FC(F)(F)c1cccc(CNc2nc(Nc3ccc(N4CCOCC4)cc3)nc3c2ncn3-c2ccsc2)c1,-6.13%
12,COc1cc2nc(Nc3ccccc3)nc(NCc3cccc(C(F)(F)F)c3)c2cc1OC,-26.9%
13,CNC(=O)c1ccccc1Nc1ccnc(Nc2ccc(N3CCOCC3)cc2)c1,6.96%
14,O=C(NCCO)c1cc(Nc2ccc3[nH]ncc3c2)ccn1,-10.8%
15,CCOC(=O)c1cc[n+](CC(=O)c2ccc(NC(=O)c3ccccc3)cc2)cc1,3.76%
16,O=C(NCc1cccc(C(F)(F)F)c1)c1cnc(NCCCN2CCCC2=O)s1,-7.22%
17,COc1cccc(C(=O)Nc2nc3ccc(-c4ccncc4)cc3s2)c1,14.9%
18,CC(=O)Nc1ccc(Nc2nc(Nc3ccccn3)ncc2C)cc1,8.71%
19,CC(C)n1c(-c2csc3ccccc23)nc2c(NCc3ccccc3)ncnc21,0%
20,CNC(=O)c1cc(F)ccc1Nc1cc(Nc2ccc3c(c2)CCC(=O)N3)ncc1C(F)(F)F,85.8% (active)
21,CC(C)N(CCNC(=O)Cc1cn(-c2ccc(Nc3ccc(N4CCOCC4)cc3)nn2)c2ccccc12)C(C)C,5.92%

row,Compound,inhibition
1,CC(=O)OCc1nc2ccc(-c3ccncc3)cc2[nH]1,-6.82%
2,CC(=O)c1cccc(-c2nc3ncnc(NCc4nc5ccccc5[nH]4)c3[nH]2)c1,-5.39%
3,COc1cccc(CNC(=O)Nc2ccc(-c3cn[nH]c3)cc2OC2CCNC2)c1 (centres undefined),55.8% (active)
4,COc1cc(NC(=O)c2ccnc(-c3c(C)noc3C)c2)cc(OC)c1OC,3.86%
5,CCOc1ccccc1C1/C(=C(\O)c2ccc(OC)cc2C)C(=O)C(=O)N1CCN(C)C (centres undefined),-3.39%
6,CC(C)N(CCNC(=O)C1CCN(c2ccc(Nc3ccccc3)nn2)CC1)C(C)C,0.63%
7,CN(C)c1cccc(Nc2nc3ccc(C(=O)Nc4ccc(N5CCOCC5)cc4)cc3s2)c1,24.1%
8,CNC(=O)c1cc(F)ccc1Nc1cc(Nc2ccc3nc[nH]c3c2)ncc1C(F)(F)F,3.83%
9,CCCNC(=O)c1ccc2nc(-c3c(C)nn(C)c3C)sc2c1,1.04%
10,CNC(=O)c1ccccc1Nc1cc(NC(=O)C(F)(F)c2ccccc2)ncc1C(F)(F)F,61.2% (active)
11,Cn1cc(-c2nc(Nc3ccc(-n4cnc(N5CCC(O)CC5)n4)cc3)ncc2Br)cn1,85.1% (active)
12,COc1cc(Nc2ccc(N3CCC(C(=O)NCc4nc5ccccc5[nH]4)CC3)nn2)cc(OC)c1OC,7.51%
13,CNC(=O)c1ccccc1Nc1nc(Nc2ccc(-n3cnc(-c4ccc(C)nc4)n3)cc2)ncc1Cl,8.9%
14,COc1cc2nc(-c3cccc(N)c3)nc(NCCN3CCOCC3)c2cc1OC,-4.6%
15,Cn1c(Nc2nc(NCc3cccc(C(F)(F)F)c3)c3ncn(C4CCCCC4)c3n2)nc2ccccc21,8.91%
16,c1ccc(CN2CCC(Nc3nc(NCCOc4ccccc4)c4[nH]cnc4n3)CC2)cc1,-28%
17,O=C(Nc1ccc2[nH]ncc2c1)[C@@H]1C[C@H](O)CN1C(=O)Cc1ccc(Br)cc1,5.62%
18,COc1cc(Nc2nc(NCc3cccc(C(F)(F)F)c3)c3[nH]cnc3n2)cc(OC)c1OC,47.7% (active)
19,O=C(NCCCN1CCCC1=O)c1cnc(-c2ccccc2)s1,0.58%
20,Cc1cccc(C(=O)NCc2ccccc2)c1N1CCC2(CC1)OCCO2,4.05%
21,O=C(NC1CC1)c1ccc(-c2nccc(NCc3nc4ccccc4[nH]3)n2)cc1,-2.79%

row,Compound,inhibition
1,COc1cc(Nc2nc(NCc3cccc(C(F)(F)F)c3)c3ncn(C4CCCCC4)c3n2)cc(OC)c1OC,-5.25%
2,N#Cc1cccc(C[C@H](N)c2nc3ccc(-c4ccncc4)cc3[nH]2)c1,7.99%
3,COc1cc(N2CCOCC2)ccc1Nc1cc(Nc2ccccc2-n2cccn2)c(C(F)(F)F)cn1,77% (active)
4,CC1(C(=O)Nc2ccc(-c3cn[nH]c3)cc2)COc2ccccc2C1 (centres undefined),-8.37%
5,OCCNc1nc(Nc2ccc3ncccc3c2)nc2nc[nH]c12,62.7% (active)
6,c1ccc(CN2CCC(Nc3nc(NCCN4CCOCC4)c4ncn(C5CCCCC5)c4n3)CC2)cc1,7.74%
7,CCNc1ncc(C)c(NCCc2ccc(OC)cc2)n1,-7.79%
8,Cc1nn(C)c(C)c1-c1cccc(C(=O)NCCN(C(C)C)C(C)C)n1,-2.03%
9,CNC(=O)c1ccccc1Nc1cc(NC(=O)Cc2ccc([N+](=O)[O-])cc2)ncc1C(F)(F)F,40.8%
10,COc1ccc2c(c1)CC(C(=O)Nc1ccc(-c3cn[nH]c3)cc1OCCN(C)C)CO2 (centres undefined),7.42%
11,c1ccc(CN2CCC(Nc3nc(-c4ccccc4)nc4c3ncn4C3CCCCC3)CC2)cc1,-30.6%
12,CCCNC(=O)Cc1cn(-c2ccc(Nc3ccc(-n4ccnc4)cc3)nn2)c2ccccc12,0.04%
13,C[C@@H](CN)Oc1ncccc1C(=O)Nc1ccc2[nH]ncc2c1,0.92%
14,CCN(CC)C(=O)C1CCCN(c2cc(Nc3ccccc3)nc(N)n2)C1 (centres undefined),13.1%
15,Cc1cc(NC2CC2)nc(N2CCCC2CO)n1 (centres undefined),-3.85%
16,Cc1ncn(-c2ccc(Nc3ncc(-c4cnn(C)c4)c(-c4cnn(C)c4)n3)cc2)n1,-7.3%
17,c1ccc(-n2cnc(-c3ccnc(Nc4ccc(N5CCOCC5)cc4)c3)n2)cc1,-3.17%
18,CC(NC(=O)C(C(=O)c1ccccc1)n1ccccc1=O)c1ccccc1 (centres undefined),1.21%
19,CC(=O)c1cccc(-c2nc3c(NCCCN4CCCC4=O)ncnc3n2C(C)C)c1,5.85%
20,Cn1cc(-c2cc(Nc3ccc(-n4cnc(N5CCC(O)CC5)n4)cc3)ncc2Cl)cn1,-17%
21,c1cc(-c2ocnc2-c2ncco2)cc(Nc2ccc(N3CCOCC3)cc2)n1,-5.51%
